# Screening data as filed in PubChem.
# GALK inhibitor – galactokinase (human) inhibition; P51570; Purified GALK, Kinase-Glo residual ATP luminescence; Potency, µM (doses to about 57.5 µM), for inactives: at the highest dose activity change, negative = inhibition, hits mostly inhibitors; 270,000 tested, 0.007% active; AID 1868; further: potency means the concentration at half of the fitted maximal effect; on the % scale 0 is the no-effect control and ±100 the full control effect
# Target sequence (P51570 whole entry, looked up): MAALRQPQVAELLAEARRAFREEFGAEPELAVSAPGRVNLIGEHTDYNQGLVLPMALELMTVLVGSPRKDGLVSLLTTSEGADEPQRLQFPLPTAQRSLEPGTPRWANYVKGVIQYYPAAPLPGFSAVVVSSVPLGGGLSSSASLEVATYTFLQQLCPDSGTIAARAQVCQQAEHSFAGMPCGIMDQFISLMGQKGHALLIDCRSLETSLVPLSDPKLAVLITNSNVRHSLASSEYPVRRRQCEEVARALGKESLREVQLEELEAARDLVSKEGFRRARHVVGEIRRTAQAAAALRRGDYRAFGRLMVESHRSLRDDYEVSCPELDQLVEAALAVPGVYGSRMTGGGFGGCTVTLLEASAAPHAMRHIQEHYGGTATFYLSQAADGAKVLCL
#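 Luminescence from leftover ATP (Ultra-Glo luciferase/luciferin) served as read-out after a 1 h room-temperature reaction of 5 nM GALK with 35 uM ATP and 100 uM galactose.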
# USP2a block – inhibitors of human ubiquitin-specific protease USP2a. O75604. USP2 core, Ub-CHOP2 coupled fluorogenic reporter, 485/531. Potency, µM (series often up to 38.3 µM), for inactives: at the highest dose activity change, negative = inhibition, actives largely listed as inhibitors. 330,000 tested, 0.01% active;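 further: potency means the concentration at half of the fitted maximal effect; plate controls were DMSO wells for no effect and full inhibition by NEM control for full effect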
#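 Deubiquitinase activity read as fluorescence (485/531 nm) after Ub-CHOP2 cleavage activates the enterokinase reporter on its substrate; USP2 core 10nM, Ub-CHOP2 and substrate 25nM each, 30min compound preincubation then 60min RT; data normalized to NEM, curves fitted.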
# Eya2 inh – inhibitors of human Eya2 phosphatase activity; O00167; recombinant Eya2, OMFP fluorescence dephosphorylation (OMFP is methylfluorescein phosphate); Potency, µM (highest dose often 76.9 µM), without a hit: at the highest dose activity, negative = inhibition, most hits filed as inhibitors; 330,000 tested, 0.006% active; further: potency means the concentration at half of the fitted maximal effect; on the % scale 0 is the no-effect control and ±100 the full control effect
#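 Eya2 protein (added as 0.2 uM solution) was preincubated with compound for 10 min at ambient temperature in 50 mM HEPES pH 7.5, 50 mM NaCl, 5 uM MgCl2, 0.05% BSA, 1 mM DTT. OMFP (added at 50 uM) then reacted 10 min; fluorescence read at 485/525 nm.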
# D1 agonist – activates the human D1 dopamine receptor; P21728; HEK293 T-REx D1 cells, calcium flux, agonist mode; activation, % at 2 µM; 360,000 tested, 1% active; in the data active means activation above about 30%; further: 0% is about no effect
#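 Tetracycline-induced HEK293 TREx D1 cells, force-coupled to calcium signalling, were dye-loaded with a no-wash calcium kit. Compound was pin-added after a 10 s baseline. Fluorescence was read kinetically at 1 cycle/s for 180 s, with calcium rises flagged as agonism.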
# D1 PAM – potentiators of human D1 dopamine receptor; 360,000 tested, 0.036% active; potentiation, % at 10 µM; HEK293 TREx D1 cells, calcium flux, dopamine EC20 potentiation; in the data active means potentiation above about 30%; further: 0% is about no effect
# D1 antagonist – human D1 dopamine receptor antagonism. P21728. HEK293 TREx D1 cells, calcium flux, dopamine EC80; stronger effect = lower value. activity change, negative = inhibition, % at 10 µM. 360,000 tested, 3.2% active; in the data active means activity change below about -30%; further: on the % scale 0 is the no-effect control and ±100 the full control effect
#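 Kinetic fluorescence of a calcium dye serves as the read-out. D1-expressing Hek293 Trex cells, induced overnight at 30 C, are exposed to compound for 180 s before an EC80 dopamine addition, then read 180 s further.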
# Starred values were filed as active, the others as inactive; ? = inconclusive; / = no result given; ! = not confirmed by another sample. Compounds with a hit are over-represented: about 3.9% of the library has one in this group of screens. Unless noted, the call rests on the fitted dose curve; in most records, active means well fitted inhibition curve with a large enough effect; inconclusive means small, poorly fitted or top-dose-only effect, or effect the other way; inactive means flat fitted curve, though single readings scatter.
SMILES,GALK inhibitor,USP2a block,Eya2 inh,D1 agonist,D1 PAM,D1 antagonist
Fc1cccc(NC(=S)NCCc2ccccc2)c1,/,2.8%,5.2%,19.4,-7.7,-38.5*
COc1ccc(N2CCN(C(=O)CC(C)S(=O)(=O)c3ccc4c(c3)NC(=O)CO4)CC2)cc1 (configuration not stated),0.0%,6.7%,4.5%,4.7,-3.2,-31.5*
COc1ccc(S(=O)(=O)n2c(C)nc3ccccc32)cc1C,0.2%,0.1%,5.6%,7.4,-1.5,-74.7*
Cc1ccc(C)c(N2CCN(C(=O)c3cc4sccc4n3C)CC2)c1,/,-1.6%,2.8%,2.6,6.8,-1.3
CC(C)(C)c1ccccc1OCCOCCNCc1ccccc1,0.9%,-0.7%,-4.1%,36.4*,-1.2,-20.8
O=C1C(=O)N(Cc2ccco2)C(c2cccc(Cl)c2)/C1=C(\O)c1ccc2c(c1)OCCO2 (configuration not stated),-2.2%,-0.8%,7.5%,1.6,0.5,-52.8*
COc1ccc(NC(=O)CN(C)C(=O)c2cccc(-n3cccc3)c2)cc1,/,2.8%,-14.9%,-0.1,3.9,3.9
Cc1ccc(N(C)S(=O)(=O)c2cccc(C(=O)NC3=NCCS3)c2)cc1,0.3%,4.9%,-2.3%,-0.2,-2.0,/
CCCCOC(=O)Nc1ccc(C(=O)OCCC)cc1,6.3%,-0.7%,-5.4%,2.4,-15.9,-30.6*
NCCOc1ccc(C2CCCCC2)cc1,0.0%,-0.5%,10.4%,32.5*,5.5,32.1
O=C(Cn1cc(SCc2ccc(Cl)cc2)c2ccccc21)N1CCCC1,/,/,/,2.4,-7.0,-5.0
CC(=O)Oc1ccc2cc(-c3ccccc3)c(=O)oc2c1,5.2%,0.5%,1.1%,13.3,6.9,-6.9
CCOC(=O)c1c(C)[nH]c(C)c1S(=O)(=O)N(C)CC(=O)Nc1ccc(OC)cc1,/,/,/,3.6,3.9,13.3
Cc1ccc(-c2nc(N)sc2CC(=O)OCC(=O)NC2CCCC(C)C2C)cc1 (configuration not stated),-0.4%,1.8%,-15.9%,2.8,-11.8,-41.4*
CCc1nn(CC(=O)NCCCN2CCN(CC)CC2)c(=O)c2cc3occc3n12,-0.1%,4.3%,7.3%,2.4,-2.7,-34.9*!
COc1cc(C(=O)NC(=S)Nc2ccc3c(c2)OCO3)cc(OC)c1OC,5.4%,0.8%,13.3%,0.1,-4.7,-35.1*
COc1cc(/C=C(\C#N)c2[nH]nc(N)c2C#N)cc(OC)c1O,2.8%,5.9%,20.6%,36.2*,2.6,5.4
COc1cc(-c2ccno2)ccc1S(=O)(=O)N1CCN(c2cc(C)ccc2C)CC1,/,/,/,3.5,-2.8,0.3
CC(=O)c1ccc(NC(=O)CN2C(=O)CCc3cc(S(=O)(=O)N4CCC(C)CC4)ccc32)cc1,/,/,/,7.2,-1.0,4.3
CCN(c1ccc(OC)cc1)S(=O)(=O)c1nnc(NC(=O)c2ccccc2Cl)s1,-2.3%,2.2%,4.8%,1.9,-6.6,-41.9*!
COc1cc(OC)c(CN2CCC(Cc3ccccc3)CC2)cc1Br,3.4%,-3.4%,-0.7%,8.5,-8.7,-42.8*
CCc1ccc(-c2nc3c(c(SCc4ccccc4)n2)Cc2c(CO)cnc(C)c2O3)cc1,/,/,/,0.3,-3.9,-14.8
COc1ccc(-n2nc(C(=O)N3CCN(c4ccccc4OC)CC3)c3c4ccccc4n(C)c3c2=O)cc1,/,/,/,2.9,-0.3,-3.4
Cc1csc2ncc(C(=O)NCc3ccc4c(c3)OCO4)c(=O)n12,1.5%,0.6%,-35.6%,3.6,-5.8,2.5
CN(Cc1ccc(F)cc1)C(=O)c1cccc(S(=O)(=O)N2CCN(c3ccccc3)CC2)c1,/,-0.1%,7.7%,1.7,-1.2,-9.5
CC(C)c1ccc(S(=O)(=O)N2CCN(Cc3cccc(F)c3)CC2)cc1,/,/,/,7.1,-4.5,-25.1
COc1cc2cc(CN(CCN3CCCC3)C(=O)Nc3ccc(F)cc3)c(=O)[nH]c2cc1OC,4.5%,?,0.0%,0.6,-3.3,2.2
